Measurements published in PubChem BioAssay (NCATS).
Results filed as inconclusive are left out. Where a call stands in place of a potency, no number is given. A number with no mark means an inactive call. Activity calls are given as the source filed them. Calls follow the shape of the dose curve; as a rule, active = well fitted cell-killing curve with a large enough effect; inconclusive = small, poorly fitted or top-dose-only effect, or effect the other way; inactive = flat fitted curve, though single readings scatter.

Key:
Assay in all cases: Primary qHTS to identify gynecologic anti-cancer compounds using libraries of approved drugs and bioactive compounds (AID 1345084); also: nearly all actives have a fitted effect of over 55% in size
Settings in all cases: Gynecologic cancer cell panel viability, ATPlite luminescence, 48 h; series mostly up to 57.5 µM
[1] = test system: PA-1
Method in brief: (§1)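 Five-point cytotoxicity, 48 h drug exposure at 37 C, 5% CO2, on cells seeded 16 h beforehand. ATP content read by ATPlite luminescence.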

[2] = test system: SKOV3
Method in brief: as §1

[3] = test system: Tov-21-G
Method in brief: as §1

[4] = test system: Tov112D
Method in brief: as §1
Potency is read from the fitted curve at half-maximal effect.

Structure (SMILES)	activity change, negative = cytotoxicity [1]	activity change, negative = cytotoxicity [2]	activity change, negative = cytotoxicity [3]	activity change, negative = cytotoxicity [4]	Potency [1]	Potency [2]	Potency [3]	Potency [4]
CC(=O)O[C@@H]1[C@@H](O)[C@H](O[C@@H]2[C@@H](O)[C@@H](O)[C@H](O[C@H]3[C@H](O[C@H]4[C@H](O[C@H]5CC[C@@]6(C)C(CC[C@]7(C)C6CC=C6[C@@H]8CC(C)(C)CC[C@]8(C(=O)O)CC[C@]67C)[C@]5(C)CO)O[C@H](CO)[C@@H](O)[C@@H]4O)OC[C@@H](O)[C@@H]3O)O[C@H]2C)OC[C@H]1O (stereo partly specified)	-1.55% [at 11.6 µM]	10.7% [at 11.6 µM]	-11% [at 11.6 µM]	-6.37% [at 11.6 µM]	–	–	–	–
C=C(C)C1CCC2(C(=O)O)CCC3(C)C(CCC4C5(C)C(C=O)C(O)C(C)(C)C5CCC43C)C12 (stereo unspecified)	–	–	–	–	inactive	inactive	inactive	inactive
COc1cccc(N2CCN(C3=Nc4c(F)cccc4[C@H](CC(=O)O)N3c3cc(C(F)(F)F)ccc3OC)CC2)c1	–	–	–	–	inactive	inactive	inactive	inactive
COc1cc(C(C)C)c(Oc2cnc(N)nc2N)cc1I	–	–	–	–	inactive	inactive	inactive	inactive
O=C(NCCN1CCOCC1)c1cc2c(Oc3ccc(NC(=O)C4(C(=O)Nc5ccc(F)cc5)CC4)cc3)ccnc2[nH]1	–	–	–	–	inactive	inactive	inactive	inactive
CC1CCCC(O)CCC/C=C/c2cc(OS(=O)(=O)O)cc(O)c2C(=O)O1 (stereo unspecified)	–	–	–	–	inactive	inactive	inactive	inactive
CC[C@@H](Nc1c(Nc2cccc(C(=O)N(C)C)c2O)c(=O)c1=O)c1cc(C(C)C)co1	–	–	–	–	inactive	inactive	inactive	inactive
CC1OC(OC2C(O)COC(O[C@@H]3[C@@H](O)[C@@H](O)[C@H](OC4C(OC(=O)[C@]56CCC(C)(C)CC5C5=CCC7[C@@]8(C)C[C@H](O)[C@H](OC9OC(CO)C(O)C(O)C9O)[C@@](C)(CO)C8[C@H](O)C[C@@]7(C)[C@]5(C)CC6)OCC(O)C4O)O[C@H]3C)C2O)C(O)C(O)C1O (stereo partly specified)	0.113% [at 6.55 µM]	-8.72% [at 6.55 µM]	-21.3% [at 6.55 µM]	-9.06% [at 6.55 µM]	–	–	–	–
O=C(CSc1nc2ccccc2c(=O)n1-c1ccccc1)Nc1ccc2c(c1)CCC2	–	–	–	–	inactive	inactive	inactive	inactive
COC(=O)/C=C/C=C/C(=O)OC1C=C2COC(=O)C2(O)C2(C)CCCC(C)(C)C12 (stereo unspecified)	–	–	–	–	inactive	inactive	inactive	inactive
CCOC(=O)N1CCC(N2CCC[C@@H](NC(=O)c3ccccc3C)C2)CC1	–	–	–	–	inactive	inactive	inactive	inactive
O=C(Nc1ccccc1)N1CCC(Cc2cnc3ccccc3c2)CC1	–	–	–	–	inactive	inactive	inactive	inactive
C=C1CC[C@@H](O)[C@]2(C)C[C@H]3OC(=O)C(=C)[C@H]3CC12 (stereo partly specified)	–	–	–	–	inactive	inactive	inactive	inactive
COc1ccc(S(=O)(=O)Nc2cc(Cl)cc(Cl)c2OC)cc1N1CCNCC1	–	–	–	–	inactive	inactive	inactive	inactive
CCN(CC)CCCS(=O)(=O)N[C@H](CCc1ccccc1)c1nc(Cc2ccc(Br)cc2)no1	–	–	–	–	inactive	inactive	inactive	inactive
COc1ccc(NC(=O)C2C[C@H](C)CC[C@H]2C(C)C)cc1 (stereo partly specified)	–	–	–	–	inactive	inactive	inactive	inactive
Cc1ccccc1C(C(=O)NC1CCCCC1)N(C(=O)Cn1cnc2ccccc21)c1cccc(F)c1 (stereo unspecified)	–	–	–	–	inactive	inactive	inactive	inactive
CCCC(=O)C1(c2ccccc2)CCN(C(=O)[C@@H](Cc2ccc(OC)cc2)NC(=O)[C@@H](N)Cc2cncn2C)CC1	–	–	–	–	inactive	inactive	inactive	inactive
O=C(Nc1ccc2[nH]c(=O)oc2c1)C(=O)N1CCC(Cc2ccc(F)cc2)CC1	–	–	–	–	inactive	inactive	inactive	inactive
CCCc1cc2c(N3CCN(C4=NCC(C)(C)S4)CC3)ncnc2s1	–	–	–	–	inactive	25.1 µM (active)	inactive	inactive
C=CC(C)(C)c1[nH]c2ccccc2c1C[C@@H]1NC(=O)[C@H](C)NC1=O	–	–	–	–	inactive	inactive	inactive	inactive
COC(=O)C[C@H]1C(C)(C)[C@H](OC(=O)c2ccccc2)C2CC3=C4CC(=O)O[C@@H](c5ccoc5)[C@]4(C)CCC3[C@@]1(C)C2=O (stereo partly specified)	–	–	–	–	inactive	inactive	inactive	inactive
C=C1CCCC2(C)CCC(C(C)(C)OC3OC(C)C(O)C(O)C3OC(=O)/C(C)=C\C)CC12 (stereo unspecified)	–	–	–	–	inactive	inactive	inactive	inactive
COc1cc(C(=O)O)ccc1NC(=O)C1NC(CC(C)(C)C)C(C#N)(c2ccc(Cl)cc2F)C1c1cccc(Cl)c1F (stereo unspecified)	–	–	–	–	inactive	inactive	inactive	inactive
CCCc1ccc(OCC(=O)N(Cc2nc(-c3cccnc3)no2)C(C)C)cc1	–	–	–	–	inactive	inactive	inactive	inactive
Cc1cccc(-c2[nH]ncc2-c2ccnc3ccccc23)n1	–	–	–	–	inactive	inactive	inactive	inactive
Fc1ccc2c(CCNCc3cccc(OCC(F)(F)C(F)F)c3)c[nH]c2c1	–	–	–	–	inactive	inactive	inactive	inactive

Structure (SMILES)	activity change, negative = cytotoxicity [1]	activity change, negative = cytotoxicity [2]	activity change, negative = cytotoxicity [3]	activity change, negative = cytotoxicity [4]	Potency [1]	Potency [2]	Potency [3]	Potency [4]
COC(=O)CC[C@@H](C)C1CCC2C3CCC4C[C@H](OC(C)=O)CCC4(C)C3C[C@H](O)C21C (stereo partly specified)	–	–	–	–	inactive	inactive	inactive	inactive
C/C=C(\C)C(=O)OC1C(C)C2(O)C(C=C(CO)CC3(O)C(=O)C(C)=CC32)C2C(C)(C)C12OC(=O)C(C)C (stereo unspecified)	–	–	–	–	inactive	inactive	inactive	inactive
NC(=O)C1=CC2C3C=CC2C(OC3=O)O1 (stereo unspecified)	–	–	–	–	inactive	inactive	inactive	inactive
O=c1[nH]c([C@@H]2CCCN2)nc2c1oc1ccc(Cl)cc12	–	–	–	–	inactive	inactive	inactive	inactive
O=C(Nc1cc(C(F)(F)F)cc(C(F)(F)F)c1)c1cnc(Cl)nc1C(F)(F)F	–	–	–	–	inactive	inactive	inactive	inactive
C=C1C(OC2OC(CO)C(O)C(O)C2O)CC2C(C)(C)C(O)CCC2(C)C1CC/C(C)=C\COC(=O)CC(=O)O (stereo unspecified)	–	–	–	–	inactive	inactive	inactive	inactive
COc1cc(C(N)=O)nc(-c2ccccn2)c1O	–	–	–	–	inactive	inactive	inactive	inactive
COc1cc(-c2nc(N[C@H](CO)Cc3ccccc3)ccc2C(=O)NCCOc2ccccc2)cc(OC)c1OC	–	–	–	–	inactive	inactive	inactive	inactive
CC1(C)C2CCC(CO[C@@H]3O[C@H](CO[C@@H]4OC[C@](O)(CO)[C@H]4O)[C@@H](O)[C@H](O)[C@H]3O)C1C2 (stereo partly specified)	–	–	–	–	inactive	inactive	inactive	inactive
Cc1nc(NC(=O)N2CCC[C@H]2C(N)=O)sc1-c1ccnc(C(C)(C)C(F)(F)F)c1	–	–	–	–	inactive	12.6 µM (active)	inactive	inactive
COc1c(F)cccc1C(=O)N1C[C@@H](C)CC[C@H]1CNc1ccc(Br)cn1	–	–	–	–	inactive	inactive	inactive	inactive
O=C(NCC1CCN(Cc2cccc(Cl)c2)CC1)[C@@H]1CCCN(c2ncnc3c2nc2n3CCCC2)C1	–	–	–	–	inactive	inactive	inactive	inactive
COc1ccc(Sc2ccc(NC(=O)c3ccccc3Cl)cc2C#N)cc1	–	–	–	–	inactive	inactive	inactive	inactive
CN(C)C(=O)Nc1cc(-c2ccccc2)ccc1N(C)C	–	–	–	–	inactive	inactive	inactive	inactive
COc1cc(C(=O)NCC2(N(C)C)CCCC2)cc(OC)c1OCc1ccccc1	–	–	–	–	inactive	inactive	inactive	inactive
CC1=C(C(=O)Nc2cc(Cl)ccc2Cl)C(c2ccco2)C2=C(CCCC2=O)N1 (stereo unspecified)	–	–	–	–	inactive	inactive	inactive	inactive
CCCCCCOC(=O)/N=C(\N)c1ccc(NCc2nc3cc(C(=O)N(CCC(=O)OCC)c4ccccn4)ccc3n2C)cc1	–	–	–	–	inactive	inactive	inactive	inactive
COc1ccc([C@H]2OC[C@H]3O[C@@H](O[C@H]4[C@@H]2NC[C@@H]4O)[C@H](O)[C@H]3O)cc1	–	–	–	–	5.01 µM (active)	3.98 µM (active)	2.82 µM (active)	5.62 µM (active)
CN1CCN(C(=O)CN[C@@H]2C[C@H]2c2ccc(OCc3ccccc3)cc2)CC1	–	–	–	–	inactive	inactive	inactive	inactive
CC(C)c1cccc(C(C)C)c1NC(=O)Nc1ccc(Sc2ccc([N+](=O)[O-])cc2)cc1	–	–	–	–	inactive	inactive	inactive	inactive
CC(=O)OC1CC(C)(C(=O)O)CC2C3=CC(=O)C4C5(C)CCC(OC6OC(C(=O)O)C(O)C(O)C6OC6OC(C(=O)O)C(O)C(O)C6O)C(C)(C)C5CCC4(C)C3(C)CCC12C (stereo unspecified)	22.8% [at 11.6 µM]	0% [at 11.6 µM]	-2.43% [at 11.6 µM]	-0.209% [at 11.6 µM]	–	–	–	–
COc1c(C(C)C)c(O)c(O)c2c1C(OC)[C@H]1OC(=O)[C@@]23CCCC(C)(C)[C@H]13 (stereo partly specified)	–	–	–	–	inactive	inactive	inactive	inactive
CC(=O)OC[C@]12[C@H](OC(C)=O)[C@H](OC(=O)c3ccccc3)[C@@H]3[C@@H](OC(C)=O)[C@]1(OC3(C)C)[C@H](C)C[C@H](OC(C)=O)[C@@H]2OC(=O)c1ccccc1	–	–	–	–	inactive	inactive	inactive	inactive
N#Cc1ccc(N2N=C3c4ccc(C(=O)O)cc4CC[C@@H]3[C@@H]2C2CCCC2)cc1Cl	–	–	–	–	inactive	inactive	inactive	inactive
COC1CCN(C(=O)c2cc(Cc3n[nH]c(=O)c4ccccc34)ccc2F)CC1	–	–	–	–	inactive	inactive	inactive	inactive
O=C(/C=C/c1ccccc1O)O[C@@H]1O[C@H](CO)[C@@H](O)[C@H](O)[C@H]1O	–	–	–	–	inactive	inactive	inactive	inactive
COc1cc(C2OC(c3ccc(OC)c(OC)c3)C(C)C2C)ccc1O (stereo unspecified)	–	–	–	–	inactive	inactive	inactive	inactive
